Screening data (PubChem)
Hits are enriched below; roughly 12% of the tested compounds scored in any of these assays.
PLK1 PBD inh: qHTS for Inhibitors of PLK1-PDB (polo-like kinase 1 - polo-box domain): Primary Screen; actives 2.8% (n = 360,000); AID 720504, 2013; Plk1 PBD binding of FITC phosphopeptide, fluorescence polarization; Serine/threonine-protein kinase PLK1 (Homo sapiens), P53350; Potency, µM, inactives show max response, negative = inhibition, most hits filed as inhibitors; further: potency means the concentration at half of the fitted maximal effect; series mostly up to about 57 µM; on the % scale 0 is the no-effect control and ±100 the full control effect; nearly all actives have a fitted effect of over 65% in size
Target sequence (P53350 whole entry, looked up, the tested form may be a part): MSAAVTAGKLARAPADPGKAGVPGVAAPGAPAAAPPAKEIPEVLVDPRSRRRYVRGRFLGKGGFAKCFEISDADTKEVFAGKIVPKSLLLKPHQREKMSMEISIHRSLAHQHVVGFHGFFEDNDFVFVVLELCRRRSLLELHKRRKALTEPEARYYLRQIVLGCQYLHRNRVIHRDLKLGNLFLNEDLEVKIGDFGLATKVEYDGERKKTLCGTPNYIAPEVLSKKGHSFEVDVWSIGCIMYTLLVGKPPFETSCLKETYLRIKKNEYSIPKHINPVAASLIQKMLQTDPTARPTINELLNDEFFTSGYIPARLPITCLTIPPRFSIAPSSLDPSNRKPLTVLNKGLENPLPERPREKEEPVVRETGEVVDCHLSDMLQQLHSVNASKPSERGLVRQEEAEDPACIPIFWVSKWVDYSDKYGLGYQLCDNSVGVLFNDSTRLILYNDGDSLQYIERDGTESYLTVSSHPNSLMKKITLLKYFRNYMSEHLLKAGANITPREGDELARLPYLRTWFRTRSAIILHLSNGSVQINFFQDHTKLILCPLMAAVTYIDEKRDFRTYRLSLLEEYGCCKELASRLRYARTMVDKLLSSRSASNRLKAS
HP1b binding inh: HTS for Inhibitors of HP1-beta Chromodomain Interactions with Methylated Histone Tails | AlphaScreen HP1-beta / biotin-H3K9me3 peptide binding | actives 0.56% (n = 390,000) | Potency, µM (doses to about 114 µM), without a hit: at the highest dose activity change, negative = inhibition, actives largely listed as inhibitors | Chromobox protein homolog 1 (Homo sapiens), P83916; further: potency means the concentration at half of the fitted maximal effect; nearly all actives have a fitted effect of over 70% in size
Target sequence (P83916 whole entry, looked up): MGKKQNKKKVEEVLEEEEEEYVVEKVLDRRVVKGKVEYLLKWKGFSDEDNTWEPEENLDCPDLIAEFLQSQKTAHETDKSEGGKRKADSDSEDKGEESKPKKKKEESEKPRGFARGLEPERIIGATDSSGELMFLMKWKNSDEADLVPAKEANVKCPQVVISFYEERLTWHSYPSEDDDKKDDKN
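Compound inhibition of the preformed complex between 50 nM HP1-beta and 50 nM biotinylated H3K9me3 peptide was read by AlphaScreen. Buffer was PBS pH 7.4 with 0.01% Tween-20. Incubations ran 30 min at room temperature, with 10 ug/mL donor/acceptor beads.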
BAZ2B inh: qHTS Assay for Inhibitors of BAZ2B; Bromodomain adjacent to zinc finger domain protein 2B (Homo sapiens), Q9UIF8; AlphaScreen BAZ2B-H3K14Ac peptide displacement; Potency, µM (highest dose often 114 µM), without a hit: at the top dose activity change, negative = inhibition, hits mostly inhibitors; actives 4.4% (n = 360,000); further: potency means the concentration at half of the fitted maximal effect; on the % scale 0 is the no-effect control and ±100 the full control effect; nearly all actives have a fitted effect of over 60% in size
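Multi-concentration screen (max 110 uM) measuring displacement of acetylated histone H3 peptide from BAZ2B by AlphaScreen, using 50 nM protein, 50 nM peptide and 10 ug/mL streptavidin donor plus Ni-chelate acceptor beads.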
JMJD2A Tudor: qHTS Assay for Inhibitors of JMJD2A-Tudor Domain. Lysine-specific demethylase 4A (Homo sapiens), O75164. AlphaScreen JMJD2A-Tudor / H3K4me3 peptide binding. Potency, µM (titrated, usually from 114 µM), for inactives: top-dose activity change, negative = inhibition, actives largely listed as inhibitors. actives 4.4% (n = 390,000); further: potency means the concentration at half of the fitted maximal effect; on the % scale 0 is the no-effect control and ±100 the full control effect; nearly all actives have a fitted effect of over 50% in size
PI5P4K alpha inh: qHTS for Inhibitors of phosphatidylinositol 5-phosphate 4-kinase (PI5P4K). actives 1.2% (n = 330,000). AID 652105, 2013. Phosphatidylinositol 5-phosphate 4-kinase type-2 alpha (Homo sapiens), P48426. max response, %. PI5P4Kalpha enzyme, ADP-Glo luminescence, 60 min; hits give low values; active means max response of -50% or lower; inconclusive means between -30% and -50%; inactive means -30% or higher; further: value at the top dose of about 77 µM; on the % scale 0 is the no-effect control and ±100 the full control effect
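Single end-point luminescence (ADP-Glo) quantified ADP from PI5P4Kalpha turnover; ATP 5 microM final, 1 h at RT, 0.1% CHAPS and 0.28 mM EGTA in HEPES pH 7.4.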
G9a block: qHTS Assay for Inhibitors of Histone Lysine Methyltransferase G9a | G9a H3K9 monomethylation, AlphaScreen, 2 h | actives 8.8% (n = 350,000) | Potency, µM (doses to about 102 µM), inactives show top-dose activity, negative = inhibition, most hits filed as inhibitors | Histone-lysine N-methyltransferase EHMT2 (Homo sapiens), Q96KQ7; further: potency means the concentration at half of the fitted maximal effect; on the % scale 0 is the no-effect control and ±100 the full control effect; nearly all actives have a fitted effect of over 75% in size
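G9a (20 nM) preincubated 15 min RT with compounds, then 500 nM biotinylated H3K9 peptide and 20 uM SAM added; 2 h RT reaction. Monomethyl-H3K9 product detected by AlphaScreen with anti-H3K9me1 antibody, streptavidin donor and anti-rabbit IgG acceptor beads.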
Numbers without * were called inactive; ? = inconclusive; nt = no result given; [ ] = remark or other dose. Unless noted, the call rests on the fitted dose curve; in most records, active means well fitted curve in the direction sought with a large enough effect; inconclusive means small, poorly fitted or top-dose-only effect, or another doubt; inactive means no such curve, though single readings can be large; an effect the other way counts as inactive or inconclusive.

SMILES | PLK1 PBD inh | HP1b binding inh | BAZ2B inh | JMJD2A Tudor | PI5P4K alpha inh | G9a block
CC(=O)c1cccc(NS(=O)(=O)c2ccc(-c3cnc(C4CC4)o3)cc2)c1 | 5% | 42% | ? | -4% | -3 | nt
COCCNc1nnc(SCC(=O)NC(=O)c2ccccc2)s1 | -1% | 35% | 7% | -11% | -4 | 50µM*
CCC(Oc1cc(Cl)ccc1Cl)C(=O)N1CCCN(C)CC1 (configuration not stated) | -8% | 5% | -14% | -13% | 0 | 16%
CCCn1cc(S(=O)(=O)c2ccc(F)cc2)c(=O)c2cc(OCC)ccc21 | -4% | 64% | -3% | -8% | 0 | 13%
Cn1c(O)c(N=NC(=O)CNC(=O)c2ccccc2)c2ccccc21 | 4% | 13% | -21% | -11% | 3 | -6%
CCOc1ccccc1CNc1nc2ccccc2n1C | -7% | 19% | -2% | -5% | -5 | 20%
COc1ccc(/C=C2\CCCc3c2nc2ccccc2c3C(=O)O)cc1OC | nt | nt | -22% | nt | nt | 28µM*
Cc1sc2ncnc(SCC(=O)NC(=O)NCc3ccco3)c2c1C | -16% | 0% | ? | -28% | nt | 50µM*
COc1cccc(C(c2nnnn2CC2CCCO2)N2CCN(C(=O)c3ccco3)CC2)c1OC (configuration not stated) | -12% | 13% | ? | -26% | 4 | -10%
Cc1cnc(C(=O)N2CCCC(C(=O)c3ccc(Cl)cc3C)C2)cn1 (configuration not stated) | 27µM* | 12% | -4% | -16%[11.4 µM] | 2 | 13%[59 µM]
C#CCOCCOCCOCCNc1nc(N2CCN(C(=O)CCCCCCCCCCNC(=O)[C@H](CO)n3cc(CCCCCN)nn3)CC2)nc(N2CCN(C(=O)CCCCCCCCCCNC(=O)[C@H](CCCN=C(N)N)n3cc(C[C@@H](C)CC)nn3)CC2)n1 | nt | nt | 50µM* | nt | nt | 3%[2.33 µM]
Cc1cccc(OCc2nnc(SCC(=O)NCc3ccc4c(c3)OCO4)o2)c1 | 0% | nt | nt | nt | -22 | nt
COc1ccc(NC(=O)Nc2cccc3c2O[C@@H](CN(C)CC2CCCCC2)[C@@H](C)CN([C@H](C)CO)C3=O)cc1 | -11% | 29% | nt | -29% | 9 | nt
CC(=O)Nc1cccc(NC(=O)C(=O)NCC(c2ccco2)N2CCc3ccccc32)c1 (configuration not stated) | -1% | ? | 50µM* | 56µM* | 0 | 50µM*
CCOC(=O)c1ccccc1OC(=O)CS(=O)c1ccccc1[N+](=O)[O-] (configuration not stated) | 24µM* | 39% | -35% | -13% | 5 | 40µM*
COCCN(CCOC)S(=O)(=O)c1ccc(Cl)nc1 | 21µM* | 4% | 4% | -23% | -7 | 0%[59 µM]
COc1ccc(C(=O)NCC2(c3ccccc3)CCOCC2)cc1[N+](=O)[O-] | 12µM* | ? | -2% | 32µM* | -19 | 18%[59 µM]
O=C(CCCN1C(=O)/C(=C\c2cccs2)SC1=S)Nc1ccc(O)cc1 | 7% | -35% | -34% | -32% | -4 | -1%
O=C(CN1C(=O)CSC1=O)Nc1ccc2c(c1)OCCO2 | -14% | 29% | -7% | 1% | -55* | -40%
COc1cc(/C=C2/C(=O)CNC2=O)ccc1O | 29% | 26% | -12% | 7% | -56* | 45µM*
CC(=O)Nc1ccc(S(=O)(=O)N/N=C/c2cccnc2)cc1 | -6% | 43% | -10% | 6% | 2 | nt
Oc1ccc(/C=N/Nc2ccc(Cl)nn2)cc1O | 0% | 24% | -23% | -18% | -2 | -14%
COc1ccc(Cc2nnc(NC(=O)Nc3cccc(OC)c3)s2)cc1 | -1% | 11% | -14% | -6% | -4 | 15%
OC[C@H]1O[C@@H](c2nc(-c3ccc4[nH]ccc4c3)no2)[C@H](O)[C@@H](O)[C@H]1O | 3% | nt | nt | nt | -1 | nt
CCOC(=O)CC1CCCCN1C(=O)c1cc(COc2cccc3cnccc23)on1 (configuration not stated) | 1% | 16%[57 µM] | -21% | 1% | -7 | 6%
SMILES | PLK1 PBD inh | HP1b binding inh | BAZ2B inh | JMJD2A Tudor | PI5P4K alpha inh | G9a block
CC1CCN(CCOc2cc(Cl)ccc2Cl)CC1 | -8% | ? | 50µM* | 3.5µM* | nt | ?
CCc1ccc(CNC(=O)c2ccc(Cn3c(=O)c4cccn4c4cccnc43)cc2)cc1 | nt | 28% | -13% | -9% | nt | 2%[59 µM]
O=C(NCCCN1CCOCC1)c1ccc(Cl)s1 | -5% | 9% | -3% | -7% | nt | 19%
OCCN(Cc1cccnc1)Cc1ccccn1 | -4% | 43% | nt | 50µM* | 0 | nt
CCOc1ccccc1N1CCN(C(=O)NC2CCCCC2)CC1 | -13% | 16% | -25% | -7% | 0 | 14%
CN(C)C(=O)c1ccc(NC(=O)c2cc(-n3cnnc3)ccc2Cl)cc1 | 17µM* | ? | 3% | ? | 4 | 2%[59 µM]
Cc1cccc(C)c1NC(=O)C1CCCN(S(=O)(=O)c2c(C)noc2/C=C/N(C)C)C1 (configuration not stated) | nt | 45% | -18% | -12% | nt | 2%[59 µM]
O=C(NCc1cccnc1)c1cc2ccccc2oc1=O | ? | -9% | -2% | -9% | nt | 50µM*
CCCCn1c(N)c(N(CC)C(=O)CSCc2c(C)noc2C)c(=O)[nH]c1=O | -3% | 30% | -8% | -14% | 6 | 45µM*
Cc1coc2c(C)c3oc(=O)c(CCC(=O)N4CCCCC4)c(C)c3cc12 | nt | 16% | -15% | -26% | nt | 0%[59 µM]
COCC(=O)N(C)C[C@H]1Oc2cc(C#Cc3cccnc3)ccc2S(=O)(=O)N([C@H](C)CO)C[C@H]1C | -9% | nt | nt | nt | 0 | nt
CCOC(=O)CC1=NN(c2ccccc2)C(=O)C1=c1sc(=C2SC(C)=C(C)N2CC)c(=O)n1CC | 6% | 15% | nt | 11% | -2 | nt
Cc1cc(C)cc(C(=O)N/N=C/c2ccoc2)c1 | -8% | 21% | -1% | -13% | ? | 45%
COc1ccc2[nH]c(C(=O)O)c(CCNC(C)=O)c2c1 | 2% | 37% | -2% | -17% | -12 | 6%
NCCc1c(-c2ccccc2)n(-c2ccccc2)c2ccccc12 | -13% | ? | 22µM* | 32µM* | 1 | 45µM*
O=C(CNc1cccc2ccccc12)N/N=C/c1cccc(Oc2ccccc2)c1 | 1% | -5% | ? | ? | 11 | 10µM*
Cc1cccc(C)c1NC(=O)CNC(=O)CNC(=O)c1ccc2ccccc2c1 | -4% | nt | nt | nt | -1 | nt
O=C(CC12CC3CC(C1)CC(CC(=O)NC1=NCCS1)(C3)C2)NC1=NCCS1 | -16% | 38% | -8% | -8% | -11 | 17%[59 µM]
O=C(COc1ccccc1)Nc1nc(-c2ccncc2)cs1 | 27µM* | -19% | -13% | -6% | -25 | 8.9µM*
